Source: PubChem BioAssay
Values without a mark were called inactive. The source made the active and inactive calls.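 The calls were made as follows: active = inhibition at or above 50% relative to wild type and mutant plate controls; inactive = inhibition below 50%.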

assay: loss of swimming-algae plug formation – whole organism, Chlamydomonas reinhardtii, WT vs cilia-less mutant, absorbance, 96-well, primary screen (AID 463189); details: Chlamydomonas reinhardtii gravitaxis, OD600 absorbance, 2 days; at 10 µM; hits give high values;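 also: 0% = wild type cc124 cells in DMSO and 100% = ciliumless bld1 mutant cells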

Compared with CCCCCCOc1ccc(C(=O)n2cnc(N)n2)cc1, COc1ccc(CNc2oc(COc3ccc(Cl)cc3)nc2C#N)cc1 is higher in inhibition: 0.29% for the first, 2.55% for the second.

Going from CCSc1nc2sc3c(c2c2nnc(SCC(=O)NCc4ccco4)n12)CCCC3 to O=C(NCc1ccco1)c1ccc(=O)[nH]n1, the inhibition rises from 9.13% to 29.4%.

Going from C=CCc1cccc(CNc2nc3ccccc3n2C(C)C)c1O to COc1cccc(Cn2c(NCc3ccccn3)nc3c2c(=O)n(C)c(=O)n3C)c1, the inhibition rises from 2.16% to 4.17%.

First: COc1ccc(NC(=O)c2c(C)cc(=O)oc2C)c(OC)c1
Second: CCOC(=O)C(C)Oc1ccc2c(C)cc(=O)oc2c1C(C)=O (centres undefined)
The inhibition of the first is lower: -7.06% for the first, 3.24% for the second.

Compared with Cc1c(C)[n+](=O)c2c(n1[O-])CCC2, CCOC(=O)c1[nH]c2ccc(OC)cc2c1NC(=O)CCN1CCCC(C)C1 (centres undefined) is lower in inhibition: 38.1% for the first, 28.8% for the second.

Compared with COC(=O)CCc1c(C)[nH]c(=S)[nH]c1=O, CCOC(=O)c1[nH]c2ccccc2c1N=CN(CC)CC is lower in inhibition: -5.54% for the first, -14.4% for the second.

Compared with CCOC(=O)C1=C(N)n2c(s/c(=C\c3cccnc3)c2=O)=C(C(=O)OC)C1c1cccnc1 (centres undefined), Cc1cc(C)n(CC(=O)c2ccccc2)c(=O)c1C#N is higher in inhibition: -3.27% for the first, -1.97% for the second.

Going from CC1(C)Cc2[nH]c(=O)c(C#N)cc2CS1 to CCC1(C)Cc2c(sc(NC(=O)CCC(=O)O)c2C#N)CO1 (centres undefined), the inhibition falls from 3.23% to -2.53%.

Compared with COc1ccccc1C1CC(c2ccc(Cl)cc2)Nc2nc(N)nn21 (centres undefined), COC(=O)c1ccccc1NC(=O)C1COc2ccccc2O1 (centres undefined) is higher in inhibition: -3.22% for the first, 3.4% for the second.

First: O=C(NCCCN1CCOCC1)C1(c2ccccc2)CCOCC1
Second: O=C(NCc1ccccc1)C1C(=O)N(Cc2ccccc2)C(=O)C1C1(O)CCCC1 (centres undefined)
The inhibition of the first is higher: 19.5% for the first, -5.5% for the second.

Compared with CC(NC(=O)CSc1nc2c(cc1C#N)CN(C)CC2)c1ccccc1 (centres undefined), COc1cccc(C(=O)OC2CCCN(C)C2)c1 (centres undefined) is lower in inhibition: 11.3% for the first, 0.435% for the second.

Cn1c(=O)[nH]c(=O)c2c1nc(N1CCN(c3cccc(Cl)c3)CC1)n2CCCc1ccccc1 showed an inhibition of -0.786%.

With O=C(Nc1ccc(N2CCN(C(=O)c3ccccc3)CC2)c(Cl)c1)c1ccc(Br)o1 the inhibition was 117% (active).
